The list is not random: actives were taken first. Their share in the collection is about 8.8%.
IL1B secr inh: qHTS for Inhibitors of Inflammasome Signaling: IL-1-beta AlphaLISA Primary Screen; THP-1 LPS/ATP IL-1B secretion, AlphaLISA, 16 h; hits give low values; activity change, % at 57.5 µM; 4.7% of 360,000 active; AID 743279, 2014; in the data active = activity change below about -50%; inconclusive = mostly about -30% to -49%
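Secreted IL-1B measured by AlphaLISA bead assay after 16 h compound exposure of THP-1 cells; compounds (final up to 57.5 uM) added 1 h before LPS (250 ng/mL) and ATP (1.25 mM) stimulation; lower signal means less secretion.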
HT1080NT lethal: qHTS for induction of synthetic lethality in tumor cells producing 2HG: qHTS for the HT-1080-NT fibrosarcoma cell line; HT-1080-NT fibrosarcoma viability, CellTiter-Glo ATP luminescence, 48 h; Potency, µM (titrated, usually from 46.1 µM), for inactives: at the top dose activity, negative = less viability, actives largely listed as cytotoxic; 1.6% of 360,000 active;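 note: NT is the 2HG producing partner of a matched IDH1 knockdown line; potency is the fitted concentration of half-maximal effect; 0% = DMSO-treated cells and -100% = media-only wells without cells; nearly all actives have a fitted effect of over 55% in size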
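Luminescent CellTiter-Glo readout after 48 hours of compound exposure at 37 degrees C defined viability of HT-1080-NT cells. Activity was normalized to DMSO wells and cell-free media wells; concentration-response curves were fitted and assigned curve classes.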
KB-V1 cytotox: qHTS assay for MDR1-selective chemotherapeutics: Primary screen using the drug-selected MDR subline cells KB-V1 | KB-V1 MDR cells viability, CellTiter-Glo, 72 h | Potency, µM (doses to about 46.1 µM), actives largely listed as cytotoxic | 3.4% of 400,000 active; note: potency is the fitted concentration of half-maximal effect; nearly all actives have a fitted effect of over 60% in size
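KB-V1 cells (P-gp-expressing MDR subline of KB-3-1) in phenol-red-free DMEM with 10% FBS were exposed to library compounds over a concentration series for 72 h at 37 degrees C. Viability read by CellTiter-Glo luminescence; concentration-effect curves fitted after normalization.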
HT1080 IDH1KD tx: qHTS for induction of synthetic lethality in tumor cells producing 2HG: qHTS for the HT-1080-IDH1KD cell line. HT-1080 IDH1 knockdown viability, ATP luminescence, 48 h. Potency, µM (series often up to 46.1 µM), for the others: top-dose activity, negative = toxicity, most hits filed as cytotoxic. 2% of 360,000 active;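 note: potency is the fitted concentration of half-maximal effect; 0% = DMSO wells and -100% = cell-free medium wells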
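HT-1080-IDH1KD cells (IDH1 knocked down), 750/well in RPMI with 5% FBS, treated with compound 48 h at 37 degrees C. Viability by CellTiter-Glo luminescence, normalised to DMSO and no-cell wells; concentration-response curves classed.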
KB-3-1 cytotox: qHTS assay for MDR1-selective chemotherapeutics: Primary screen using the parental adenocarcinoma cell KB-3-1; KB-3-1 viability, CellTiter-Glo ATP luminescence, 72 h; Potency, µM (highest dose often 46.1 µM), most hits filed as cytotoxic; 1.4% of 400,000 active; note: potency is the fitted concentration of half-maximal effect; nearly all actives have a fitted effect of over 60% in size
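KB-3-1 cells, DMEM (no phenol red) + 10% FBS; compound by pin transfer, 72 h, 37 °C. Readout: CellTiter-Glo luminescence after 10 min. Data normalized, curve-fitted.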
An asterisk follows results filed as active; i = inactive; ? = inconclusive; . = no result given; [ ] = remark or other dose. Unless noted, calls come from the whole dose curve; as a rule, active = well fitted curve in the direction sought with a large enough effect; inconclusive = small, poorly fitted or top-dose-only effect, or another doubt; inactive = no such curve, though single readings can be large; an effect the other way counts as inactive or inconclusive. Unless noted, % is set by controls: 0 for no effect and ±100 for the full control effect.

SMILES	IL1B secr inh	HT1080NT lethal	KB-V1 cytotox	HT1080 IDH1KD tx	KB-3-1 cytotox
CCCCCCSc1cccc(-c2nc3ccc(Cl)cn3c2NCc2ccccc2)c1	-6	-4%	?	7%	i
CCOc1cc(C(=O)Nc2ccc(S(=O)(=O)NC3=NCCCCC3)cc2)cc(Br)c1OC	-58*	?	i	21µM*	i
O=C(CCc1ccccc1)NC(=S)Nc1ccc(S(=O)(=O)N2CCOCC2)cc1	2	-10%	4.6µM*	-27%	?
CSc1nc2ccc(NC(=O)C3=NNC(=O)CC3)cc2s1	0	-2%	?	-29%	i
S=C(Nc1ccc(Br)cc1Cl)Nn1cnnc1	-2	-1%	?	5%	i
N#Cc1cccnc1N1CCN(C(=O)c2cccc3c2C(=O)c2ccc(Cl)cc2S3(=O)=O)CC1	-99*	?	i	-24%	?
COc1nc(OC)nc(N2CCC(C(=O)NCC3CCCCC3)CC2)n1	1	7%	18µM*	-1%	i
Cn1nc(C(F)(F)F)c2cc(NC(=O)OCc3ccc(C(C)(C)C)cc3)sc21	-87*	1%	i	-8%	i
Fc1ccc(-n2c(-c3ccc4ccccc4n3)n[nH]c2=S)cc1	43	2%	?	4%	i
O=C(Oc1csc(=S)n1C(=O)c1ccccc1)c1ccccc1	0	2%	i	2%	i
Cc1nc(SCC(=O)NC(C)c2ccccc2)c2oc3ccccc3c2n1 (configuration not stated)	0	11%	5.2µM*	11%	i
CCCCN(C(=O)NC(=O)Nc1nc2ccc(OC)cc2s1)S(C)(=O)=O	-3	-16%	9.2µM*	-4%	?
CC(=O)Nc1ccc(NC(=O)Nc2ccccc2)cc1	-26	11%	?	9%	i
O=C1/C(=C/c2ccccc2F)SC(=S)N1CC(=O)N1CCCCC1c1cccnc1 (configuration not stated)	-61*	-2%	i	-10%	i
O=C(Nc1ccc(C(=O)N2CCCC2)cc1)c1ccccc1Br	-12	-6%	.	-19%	.
CCCN(CC(=O)Nc1cc(C)on1)CC(=O)Nc1ccc(F)c(F)c1F	19	-1%	4.6µM*	2%	i
O=C(CN1CCOCC1)Nc1ccc(F)cc1	9	9%	i	-1%	i
CCOC(=O)c1cnc2c(OC)cccc2c1Nc1ccc2c(c1)OCCO2	5	1%	13µM*	12%	?
COc1ccc(S(=O)(=O)N(C)CC(=O)Nc2ccc(C)cc2)cc1OC	-14	-4%	?	-2%	i
CCn1c(CC(=O)Nc2cccc(OC)c2)nnc1SCC(=O)N1CCN(c2ccccc2)CC1	-3	1%	i	7%	i
Cc1ccc(NC(=O)NNS(=O)(=O)c2ccc(Br)cc2)cc1	-1	-5%	i	0%	i
CCN(CC)S(=O)(=O)c1ccc2[nH]c(=O)cc(C(=O)Nc3ccccc3N3CCOCC3)c2c1	-4	10%	.	8%	.
Cc1c(Br)cccc1NC(=O)C1(C)CCN1Cc1ccc(OC(C)C)cc1 (configuration not stated)	57	-25%	i	4%	i
O=S(=O)(c1ccccc1)c1cnn(-c2ccccc2)c1-c1ccc(Cl)cc1	-4	-1%	15µM*	-23%	?
CCCCOc1cc(C)nc(NCc2ccccc2)n1	20	?	?	?	10µM*
SMILES	IL1B secr inh	HT1080NT lethal	KB-V1 cytotox	HT1080 IDH1KD tx	KB-3-1 cytotox
CCC1CSC(Nc2ccc(C(=O)/C=C/c3cccc(C)c3)cc2)=N1 (configuration not stated)	-87*	?	i	?	?
CC(C)CCOC(=O)C[N+](C)(C)CCOC1CC2CCC1(C)C2(C)C (configuration not stated)	-21	?	i	-28%	i
O=[N+]([O-])c1cc(Oc2cccnc2)cc([N+](=O)[O-])c1	83	-2%	i	0%	i
COc1ccc(OC)c(N/C=C/C(=O)c2ccccc2)c1	-7	-4%	i	-26%	i
CC(Cc1ccsc1)NC(=O)CCc1nnc(CCc2ccccc2)o1 (configuration not stated)	6	20%	?	8%	i
CCOC(=O)c1c(NC(=O)CSc2n[nH]c(N)n2)sc(CC)c1C	-92*	-29%	i	-29%	i
COc1ccc(CSc2nc3ccncc3n2Cc2nc(-c3ccc(OC)c(OC)c3)oc2C)cc1	.	.	i	.	i
O=C(/C=C/c1cccs1)Nc1cccc([S+](=O)([O-])Nc2ccccc2F)c1	.	.	i	.	i
COc1ccc(/C=C2\CCOC2=O)cc1	-9	-1%	i	3%	i
CC1(C(=O)NCCC#N)CCN1C(=O)CC(c1ccccc1)c1ccccc1 (configuration not stated)	-50*	26%	i	0%	i
Nc1cc(S(=O)(=O)Nc2ccc(Br)cc2)ccc1Cl	-69*	-18%	i	?	i
CCN(CC)CCNC(=O)CCc1c(C)nc2c(c(C)nn2-c2ccc(C)c(C)c2)c1C	-7	?	i	26µM*	?
NS(=O)(=O)c1ccc(Sc2ccc3ccccc3c2)nc1	-88*	-24%	i	-23%	i
COc1ccccc1C(=O)NC(C)c1cccc2ccccc12 (configuration not stated)	-24	?	i	?	i
Cc1cccc(NC(=O)CSc2nccn2Cc2ccco2)c1C	-12	8%	?	7%	i
O=C(Nc1nncs1)C(Sc1ccccc1)c1ccccc1 (configuration not stated)	40	10%	21µM*	19%	i
O=C(N/C(=C\c1cccc([N+](=O)[O-])c1)C(=O)N(CCO)CCO)c1ccco1	-51*	7%	i	-10%	i
